ALOX12 inh: inhibitors of human 12S-lipoxygenase ALOX12; Potency, µM (top dose mostly 108 µM), inactives show at the highest dose activity change, negative = inhibition, actives largely listed as inhibitors; 580,000 compounds, 1.1% hits; purified 12hLO, xylenol orange hydroperoxide absorbance; P18054; note: % is set by controls: 0 for no effect and ±100 for the full control effect
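Hydroperoxide product was detected by ferrous iron/xylenol orange as the 573 to 405 nm absorbance ratio. Arachidonic acid at 40 uM (final) was turned over for 30 min at room temperature by 150 nM human 12hLO, pH 7.0 Hepes buffer, after 15 min compound preincubation.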
Rango release inh: prevents RanGTP from dissociating the Rango-importin beta complex | O95149+P62826 | Biochemical FRET Rango-importin beta, RanGTP-induced dissociation | Potency, µM (top dose mostly 46.1 µM), inactives show top-dose activity change, negative = inhibition | 340,000 compounds, 0.071% hits; calls by dose curve; note: % of control where 0% means no effect; nearly all actives have a fitted effect of over 45% in size
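Recombinant Rango FRET biosensor (EYFP–snurportin 1 IBB–cerulean CFP10) at 0.1 uM premixed with 0.25 uM importin beta in PBS, 1 mM DTT, 0.02% Tween-20, 0.1% BSA. Compound added 5 min; RanGTP-RCC1 (0.6 uM Ran, 2 mM GTP, 0.2 uM RCC1) then triggers release, read at 45 min.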
Rango complex inh: inhibitors of Rango-importin beta complex formation. Q14974. 340,000 compounds, 0.031% hits. AID 540263. Potency, µM (series often up to 92.2 µM), inactives show top-dose inhibition of complex formation. Rango CFP/YFP FRET sensor + importin beta, 45 min; calls by dose curve;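 note: 0% = DMSO wells and 100% = buffer wells lacking importin beta; nearly all actives have a fitted effect of over 15% in size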
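Inhibition scored from the CFP 486 nm/YFP 530 nm FRET ratio 45 min after adding 0.125 microM importin beta to 50 nM Rango biosensor preincubated 5 min with compound (room temperature, PBS with DTT, Tween-20, BSA). No-importin wells as positive control.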
ClpP mod: qHTS Assay for Activators of ClpP; ATP-dependent Clp protease proteolytic subunit (Bacillus subtilis (strain 168)), P80244; purified B. subtilis ClpP, FRET peptide cleavage, 20 min; Potency, µM (doses to about 57.5 µM), without a hit: at the highest dose activity change, negative = active; 340,000 compounds, 1.9% hits; active = well fitted falling curve with a large enough effect; inconclusive = small, poorly fitted or top-dose-only effect; inactive = no such curve, though single readings can be large or run the other way; note: the source files actives as falling curves though it sought activators and does not explain the sign; nearly all actives have a fitted effect of over 65% in size
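FRET quenching reversal measured ClpP activation: 10 microg/mL B. subtilis ClpP at pH 8 with the FRET-FV decapeptide, read at 430 nm after 320 nm excitation. The 20-min minus 0-min signal was scaled between DMSO/no-enzyme wells and ADEP (5.8 microM final).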
PTAP TSG101 blk: blocks PTAP/TSG101 interaction to inhibit HIV-1 budding. Q99816. Fluorescence polarization, FITC-PTAP peptide / Tsg101 binding. Potency, µM (titrated, usually from 115 µM), for the others: at the top dose activity change, negative = inhibition, actives largely listed as inhibitors. 340,000 tested, under 10 active. AID 493005; active = well fitted inhibition curve with a large enough effect in the main read-out, with a control signal flat, not every such curve was filed as active; inconclusive = small, poorly fitted or top-dose-only effect, or effect the other way, or a change in a side signal; inactive = no such curve, though single readings can be large or run the other way; note: % of control where 0% means no effect
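Steps: Tsg101 binding domain dispensed (10 uM final), compounds pinned in DMSO, FITC-labeled PTAP-motif peptide added (50 nM final); after 20 min binding at room temperature, polarization measured.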
TDP1 inh: TDP1 (human) enzyme inhibition | Q9NUW8 | recombinant TDP1, AlphaScreen DNA substrate cleavage | Potency, µM (titrated, usually from 130 µM), for the others: at the highest dose activity change, negative = inhibition, most hits filed as inhibitors | 350,000 compounds, 0.28% hits | AID 485290; note: % is set by controls: 0 for no effect and ±100 for the full control effect; nearly all actives have a fitted effect of over 40% in size
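E. coli-derived human Tdp1, 1 nM final. Cpd preinc 15 min RT; substrate 15 nM final, 5 min RT; AS bead mix 10 ug/ml final, 10 min RT. Signal loss = tyrosine-FITC cleavage. No-enzyme wells = max signal.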
* = called active by the depositor; ? = inconclusive; / = no result shown; [ ] = dose if it differs, or a comment. A selection: hits, their analogues and other compounds. The true share with any hit is near 2.4%. Unless noted, calls come from the whole dose curve; as a rule, active = well fitted curve in the direction sought with a large enough effect; inconclusive = small, poorly fitted or top-dose-only effect, or another doubt; inactive = no such curve, though single readings can be large; an effect the other way counts as inactive or inconclusive. Potency is the fitted concentration of half-maximal effect.

SMILES	ALOX12 inh	Rango release inh	Rango complex inh	ClpP mod	PTAP TSG101 blk	TDP1 inh
O=C(N/N=C1\CCCCc2ccccc21)c1ccccn1	-3%	8%	-2%	/	0%	8%
O=S1(=O)CC(N2CCN(Cc3ccccc3F)CC2)CN1Cc1cn(Cc2ccc(C(F)(F)F)cc2)nn1 (configuration not stated)	40µM*	/	/	2%	/	/
CCc1cccc(C)c1NC(=O)Cn1nc(C(=O)O)c2ccccc2c1=O	16µM*	/	/	/	/	/
CCOC(=O)c1nc2ccccc2nc1NCCc1ccccc1	-29%	/	/	/	/	/
COc1cccc(Nc2ccccc2C(=O)O)c1	-14%	-28%	-3%	/	0%	0%
O=C(CSc1ccc([N+](=O)[O-])cc1)Nc1cccc(S(=O)(=O)Nc2ccccc2F)c1	40µM*	1%	-5%	/	1%	5%
COc1cc(OC)cc(C(=O)/C(=C\c2ccco2)c2nc3ccccc3o2)c1	40µM*	/	/	/	/	/
CCCNC(=O)C(=O)NCCc1c[nH]c2ccccc12	26%	/	/	/	/	/
O=C(COc1cccc(Br)c1)N/N=C1\CCSC1	12%	-12%	-1%	22µM*	0%	6%
FC(F)Sc1ccc(NC(=S)NCCC2=CCCCC2)cc1	18µM*	/	/	/	/	/
Fc1ccccc1-c1nc2c(s1)CCc1onc(-c3ccc(Br)cc3)c1-2	-25%	1%	-3%	-9%	-23%	/
Cn1c(=S)c2[nH]c(SCc3cccnc3)nc2n(C)c1=O	3.2µM*	2%	-1%	-2%	-1%	/
CCN(CC(=O)NC1(C)CCS(=O)(=O)C1)Cc1cccc(F)c1 (configuration not stated)	0%	/	/	/	/	/
O=C(NCCCN1CCCC1=O)c1cc(S(=O)(=O)N2CCN(c3ccccc3)CC2)ccc1Cl	?	1%	-4%	28µM*	-3%	/
CNC(=O)N1CCC(C2CCN(C(=O)c3c(F)cccc3Cl)C2)CC1 (configuration not stated)	5%	/	/	/	/	/
N#Cc1ccc(CSc2ccccc2C(=O)Nc2ccc3c(c2)OCO3)cc1	28µM*	/	/	/	/	/
CCOC(=O)c1[nH]c2ccc(OC)cc2c1NC(=O)C(C)N1CCC2(CC1)OCCO2 (configuration not stated)	/	/	/	/	/	6%
Cc1nc(-c2ccccc2)sc1C1(C)CC(c2c(Cl)cccc2Cl)=NO1 (configuration not stated)	-1%	-11%	0%	?	-5%	0%
C[C@H]1[C@@H]2[C@@H](O)C([C@H](C)C(=O)N(C)CCC#N)CC[C@@]2(C)CC[C@@H]1NS(C)(=O)=O (some centres not stated)	2%[176 µM]	/	/	/	/	/
COC(=O)C(C)Sc1ncnc2c1c(-c1ccccc1)cn2-c1ccc(OC)cc1 (configuration not stated)	-3%	6%	4%	?	-3%	/
O=C(NC(=S)Nc1ccc(Oc2ccccc2)cc1)c1ccc(Cl)cc1	?	-1%	1%	-3%	-6%	8%
Cc1ccc(-c2cc(-c3nnc(SCC(=O)N(C)CCC#N)n3N)c3ccccc3n2)cc1	0%	-4%	-4%	16µM*	0%	2%
CCOc1ccc(-c2cc(C(=O)N3CCN(C)CC3)c3ccccc3n2)cc1	-3%	-6%	4%	28µM*	-11%	7%
CCCN1CCN(c2cc3c(cc2F)c(=O)c(S(=O)(=O)c2ccc(Cl)cc2)cn3C)CC1	-9%	/	/	16µM*	/	0%
CNC(=O)[C@@H]1C[C@H](Oc2cccnc2)CN1S(=O)(=O)c1cccs1	-9%	/	/	/	/	/
CSc1ccc(C2CC(=O)Nc3nc(SC)[nH]c(=O)c32)cc1 (configuration not stated)	-2%	-10%	4%	/	-5%	-5%

Source: PubChem (National Center for Advancing Translational Sciences (NCATS))
